PDI turbidity: inhibitors of human PDI, primary screen, biochemical, turbidity, single point, plate reader; inhibition, % at 10 µM; 0.052% of 350,000 active; AID 588391, 2011; PDI insulin aggregation turbidity, A650, 90 min;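 active = mean inhibition across replicates of 30% or more, whatever share of single replicates reach that level; inconclusive = mean inhibition below 30% while every single replicate reaches 30%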
SIRT5 inh: SIRT5 desuccinylase inhibitors, primary screen, biochemical, fluorescence imaging, single point, set 5; NAD-dependent protein deacylase sirtuin-5, mitochondrial (Homo sapiens), Q9NXA8; Purified SirT5, succinyl-peptide AMC, trypsin-coupled fluorescence; inhibition, % at 15 µM; 1.1% of 330,000 active; in the data active = inhibition above about 15%; inconclusive = no clear call, values can overlap the other calls
Target sequence (Q9NXA8 whole entry, looked up): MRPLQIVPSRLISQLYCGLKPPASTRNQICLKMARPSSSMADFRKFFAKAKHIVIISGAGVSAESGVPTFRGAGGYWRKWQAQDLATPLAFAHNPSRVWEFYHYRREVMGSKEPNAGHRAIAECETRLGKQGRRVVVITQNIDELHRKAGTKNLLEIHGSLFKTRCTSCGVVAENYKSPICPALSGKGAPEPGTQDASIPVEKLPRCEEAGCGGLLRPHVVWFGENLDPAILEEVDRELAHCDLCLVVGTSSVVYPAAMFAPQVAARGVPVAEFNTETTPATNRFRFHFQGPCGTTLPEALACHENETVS
ERp5 block: inhibitors of ERp5-driven insulin aggregation, primary screen, biochemical, turbidity, absorbance 650 nm, single point. AID 651711, 2012. inhibition, % at 9.99 µM. 0.05% of 350,000 active. 90 min. Protein disulfide-isomerase A6 (Homo sapiens), Q15084;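 active = mean replicate inhibition above about 25%, with every replicate also reaching it, limit read from the data, passing the limit was not always enough; inconclusive = only one of those two criteria met; inactive = neither criterion met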
DENV2 CPE: inhibitors of DENV2 cytopathic effect, primary screen, cell-based, plate reader, single concentration; CPE inhibition, % at 9.99 µM; DENV2-infected cells, cytopathic effect rescue; 1.7% of 350,000 active; AID 651640, 2012; in the data active = CPE inhibition above about 20%, passing the limit was not always enough; inconclusive = no clear call, values can overlap the other calls; tested in BHK-21 cells;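 note: 0% = median of neutral control wells and 100% = median of positive control wells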
* marks the source's active call; other numbers are inactive results; ! = repeats disagree. Compounds with a hit are over-represented: about 2.3% of the library has one in this group of screens.

How did COc1ccc(S(=O)(=O)N(C)C[C@@H]2OCCCC[C@@H](C)Oc3ccc(NC(=O)Nc4ccc(C(F)(F)F)cc4)cc3C(=O)N([C@H](C)CO)C[C@H]2C)cc1 do in these assays?
SIRT5 inh: 0; ERp5 block: 7; DENV2 CPE: 22*

Results for COCC(=O)N(C)C[C@H]1Oc2ncc(C#Cc3cccnc3)cc2C(=O)N([C@@H](C)CO)C[C@@H]1C ?
SIRT5 inh: 2; ERp5 block: -2; DENV2 CPE: 10

Results for CCC(=O)N(C)C[C@H]1Oc2ncc(/C=C/c3ccccc3)cc2C(=O)N([C@@H](C)CO)C[C@@H]1C ?
SIRT5 inh: -17; ERp5 block: 0; DENV2 CPE: 42*

How did COc1ccc(S(=O)(=O)N(C)C[C@@H]2OCCCC[C@@H](C)Oc3ccc(NC(=O)c4ccccc4)cc3C(=O)N([C@H](C)CO)C[C@H]2C)cc1 do in these assays?
SIRT5 inh: 5; ERp5 block: 1; DENV2 CPE: 4

Results for O=C(Nc1ccccc1)N1CCCCN2[C@H](C1)[C@@H](c1ccc(Br)cc1)[C@@H]2CO ?
SIRT5 inh: 1; ERp5 block: 1; DENV2 CPE: 19

What do the screens show for `CCN1CC(=O)N2[C@H](C1)[C@H](c1ccc(-c3ccccc3F)cc1)[C@@H]2CO`?
SIRT5 inh: -3; ERp5 block: 0; DENV2 CPE: 20

How did C[C@@H]1CCCCO[C@@H](CN(C)Cc2ccc(C(=O)O)cc2)[C@@H](C)CN([C@@H](C)CO)C(=O)c2cc(NS(C)(=O)=O)ccc2O1 do in these assays?
SIRT5 inh: -4; ERp5 block: -5; DENV2 CPE: 48*

How did CCNC(=O)C[C@H]1CC[C@@H]2[C@H](COC[C@@H](O)CN2C(=O)c2ccccn2)O1 do in these assays?
DENV2 CPE: 4

Results for C[C@@H]1CN([C@H](C)CO)C(=O)c2cc(C#CC3CC3)cnc2O[C@H]1CN(C)S(=O)(=O)c1cccc(F)c1 ?
SIRT5 inh: 9; ERp5 block: -1; DENV2 CPE: 11

How did CCCC#Cc1ccc2c(c1)O[C@@H](CN(C)S(=O)(=O)c1cccc(F)c1)[C@@H](C)CN([C@H](C)CO)S2(=O)=O do in these assays?
SIRT5 inh: 1; ERp5 block: -1; DENV2 CPE: 6

How did Cc1noc(C)c1S(=O)(=O)Nc1cccc2c1O[C@H](CN(C)Cc1ccncc1)[C@H](C)CN([C@H](C)CO)C2=O do in these assays?
SIRT5 inh: -4; ERp5 block: 5; DENV2 CPE: inconclusive

Results for COCC#Cc1ccc2c(c1)O[C@@H](CN(C)S(=O)(=O)c1cccc(F)c1)[C@H](C)CN([C@H](C)CO)S2(=O)=O ?
SIRT5 inh: 2; ERp5 block: 0; DENV2 CPE: inconclusive

Results for COc1ccc(S(=O)(=O)N(C)C[C@@H]2OCCCC[C@@H](C)Oc3ccc(NC(=O)Nc4ccc(F)cc4)cc3C(=O)N([C@@H](C)CO)C[C@@H]2C)cc1 ?
SIRT5 inh: 17*; ERp5 block: 3; DENV2 CPE: 4

What do the screens show for `COc1ccc(S(=O)(=O)N(C)C[C@@H]2OCCCC[C@@H](C)Oc3ccc(NC(=O)Nc4ccc(F)cc4)cc3C(=O)N([C@H](C)CO)C[C@@H]2C)cc1`?
SIRT5 inh: 13; ERp5 block: -1; DENV2 CPE: -3

What do the screens show for `CNC[C@H]1Oc2ccc(NC(=O)NC3CCCCC3)cc2CC(=O)N([C@@H](C)CO)C[C@H]1C`?
SIRT5 inh: 0; ERp5 block: 1; DENV2 CPE: -5

How did O=C(Nc1ccccc1)N1CCCCN2[C@H](CO)[C@H](c3ccc(C#CC4CC4)cc3)[C@H]2C1 do in these assays?
SIRT5 inh: 3; ERp5 block: 2; DENV2 CPE: 34*

Results for CC(C)CC#Cc1ccc2c(c1)O[C@@H](CN(C)S(=O)(=O)c1cccc(F)c1)[C@@H](C)CN([C@@H](C)CO)S2(=O)=O ?
SIRT5 inh: 20*; ERp5 block: 1; DENV2 CPE: 9

How did COc1ccc(NC(=O)Nc2ccc3c(c2)C(=O)N([C@H](C)CO)C[C@H](C)[C@@H](CN(C)S(=O)(=O)c2ccccc2)OCCCC[C@H](C)O3)cc1 do in these assays?
SIRT5 inh: 16*; ERp5 block: 0; DENV2 CPE: 1

What do the screens show for `COc1ccc(NC(=O)Nc2ccc3c(c2)C(=O)N([C@@H](C)CO)C[C@@H](C)[C@H](CN(C)S(=O)(=O)c2ccc(Cl)cc2)OCCCC[C@@H](C)O3)cc1`?
SIRT5 inh: -2; ERp5 block: 3; DENV2 CPE: 36*

What do the screens show for `CCCN(C)C[C@H]1OCCCC[C@@H](C)Oc2ccc(NS(=O)(=O)c3ccc(OC)cc3)cc2C(=O)N([C@H](C)CO)C[C@@H]1C`?
SIRT5 inh: 0; ERp5 block: 4; DENV2 CPE: 55*

What do the screens show for `COc1ccc(NC(=O)Nc2ccc3c(c2)C(=O)N([C@@H](C)CO)C[C@@H](C)[C@H](CN(C)S(=O)(=O)c2ccc(F)cc2)OCCCC[C@@H](C)O3)cc1`?
SIRT5 inh: 15*; ERp5 block: 3; DENV2 CPE: -9

How did COc1ccc(S(=O)(=O)Nc2ccc3c(c2)C(=O)N([C@@H](C)CO)C[C@H](C)[C@@H](CN(C)Cc2ccc(C(=O)O)cc2)OCCCC[C@H](C)O3)cc1 do in these assays?
SIRT5 inh: -3; ERp5 block: -1; DENV2 CPE: 54*

Results for COc1ccc(S(=O)(=O)N(C)C[C@H]2OCCCC[C@@H](C)Oc3ccc(NC(=O)Nc4ccc(F)cc4)cc3C(=O)N([C@@H](C)CO)C[C@@H]2C)cc1 ?
SIRT5 inh: 16*; ERp5 block: -3; DENV2 CPE: -3

How did CC(C)CC#Cc1ccc2c(c1)O[C@@H](CN(C)S(=O)(=O)c1cccc(F)c1)[C@H](C)CN([C@@H](C)CO)S2(=O)=O do in these assays?
SIRT5 inh: 17*; ERp5 block: 0; DENV2 CPE: -4

Results for COCC(=O)N(C)C[C@H]1Oc2ncc(C#Cc3cccnc3)cc2C(=O)N([C@H](C)CO)C[C@H]1C ?
SIRT5 inh: 1; ERp5 block: -5; DENV2 CPE: 24*

How did CNC(=O)C[C@@H]1CC[C@@H]2[C@H](COC[C@H](O)CN2C(=O)c2ccccn2)O1 do in these assays?
SIRT5 inh: -1; ERp5 block: -2; DENV2 CPE: 69*

What do the screens show for `COc1ccc(NC(=O)Nc2cccc3c2O[C@@H](CN(C)C(=O)Nc2c(C)noc2C)[C@H](C)CN([C@@H](C)CO)C3=O)cc1`?
SIRT5 inh: 0; ERp5 block: 8; DENV2 CPE: 8

Results for COc1ccccc1NC(=O)N1C[C@@H](O)COC[C@H]2O[C@@H](CC(=O)NCCc3ccccc3)CC[C@@H]21 ?
SIRT5 inh: -4; ERp5 block: -8; DENV2 CPE: 2

How did Cc1noc(C)c1NC(=O)N(C)C[C@H]1OCCCC[C@H](C)Oc2ccc(NC(=O)Nc3ccc(C(F)(F)F)cc3)cc2C(=O)N([C@H](C)CO)C[C@@H]1C do in these assays?
SIRT5 inh: 3; ERp5 block: -3; DENV2 CPE: -3
